High-throughput results (PubChem BioAssay)
Compounds with a hit are over-represented: about 21% of the library has one in this group of screens.
NS1 inh – qHTS Assay for Inhibitors of Influenza NS1 Protein Function; Potency, µM (highest dose often 46.1 µM); actives 0.4% (n = 270,000); AID 2326, 2010; calls by dose curve; further: actives are rising curves; nearly all actives have a fitted effect of over 50% in size
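Read-out: OD600 growth recovery of NS1-expressing budding yeast. Cells grown overnight at 30C in -URA glucose medium, washed, resuspended and diluted 1:100 in 2% galactose assay medium, pH 6.0. Same strain lacking NS1 served as positive control.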
Shiga inhibitor – A qHTS for Small Molecule Inhibitors of Shiga Toxin; inhibition, % at 38.7 µM; actives 9.2% (n = 290,000); Vero cells, Shiga toxin protein synthesis inhibition reporter; AID 2315, 2010; in the data active means inhibition mostly above about 28%, no sharp cut-off; inactive means mostly below about 43%
Cycloheximide cs – Cycloheximide Counterscreen for Small Molecule Inhibitors of Shiga Toxin; cell reporter, cycloheximide protein synthesis inhibition counterscreen; max response, %; actives 12% (n = 300,000); in the data active means max response mostly above about 13%, no sharp cut-off; inactive means mostly below about 14%; further: read at 38.3 µM for the half of the compounds with a filed dose
Pf growth 48h – Primary qHTS for delayed death inhibitors of the malarial parasite plastid, 48 hour incubation; AID 504832, 2011; P. falciparum luciferase growth in erythrocytes, 48 h; actives 5.9% (n = 310,000); Potency, µM (series often up to 28.7 µM), actives largely listed as inhibitors
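Parasite viability was followed by luminescence of a genomically integrated firefly luciferase. Cultures held 0.1% parasitemia at 2% hematocrit (final), incubated under 5% CO2 at 37 C.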
Giardia FBPA inh-1 – qHTS Assay for Inhibitors of Fructose-1,6-bisphosphate Aldolase from Giardia Lamblia; actives 0.71% (n = 290,000); AID 2451, 2010; A8B2U2; Potency, µM (top dose mostly 59.6 µM), actives largely listed as inhibitors; purified Giardia FBPA; further: nearly all actives have a fitted effect of over 55% in size
Target sequence (A8B2U2 whole entry, looked up): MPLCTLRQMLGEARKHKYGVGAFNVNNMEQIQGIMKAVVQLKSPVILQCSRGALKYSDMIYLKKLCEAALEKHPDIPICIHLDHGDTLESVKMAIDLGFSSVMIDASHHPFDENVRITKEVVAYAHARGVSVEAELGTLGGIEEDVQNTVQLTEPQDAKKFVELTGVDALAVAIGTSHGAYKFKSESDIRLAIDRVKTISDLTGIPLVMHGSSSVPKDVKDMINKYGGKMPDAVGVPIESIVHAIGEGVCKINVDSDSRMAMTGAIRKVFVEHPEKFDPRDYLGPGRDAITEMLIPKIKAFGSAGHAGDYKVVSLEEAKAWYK
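40 nM FBPA preincubated 10 min at RT with compound (up to 57.5 uM final), then substrate plus GAPDH/TPI/NAD/arsenate coupling and diaphorase/resazurin added. Fluorescence read after 20 min at RT, 525/598 nm.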
Pf growth 96h – Primary qHTS for delayed death inhibitors of the malarial parasite plastid, 96 hour incubation | P. falciparum luciferase reporter growth, 96 h | actives 6.9% (n = 320,000) | Potency, µM (top dose mostly 28.7 µM), most hits filed as inhibitors | AID 504834, 2011
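Erythrocytes infected with luciferase-expressing P. falciparum were dispensed at 2% hematocrit and 0.05% parasitemia (final), then incubated with compounds 96 hours at 37 C in 5% CO2. Luminescence after detection reagent addition reported growth.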
Giardia growth – qHTS Assay for Inhibitors of Fructose-1,6-bisphosphate Aldolase from Giardia Lamblia: Giardia lamblia growth inhibition; shares compounds with Giardia FBPA inh-1; Giardia lamblia trophozoite growth inhibition; Potency, µM (doses to about 57.5 µM), hits mostly inhibitors; actives 5% (n = 1,500);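 further: trophozoites exposed to compound for 48 h at 37 °C; nearly all actives have a fitted effect of over 70% in size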
Mammal cell tox – qHTS Assay for Inhibitors of Fructose-1,6-bisphosphate Aldolase from Giardia Lamblia: Mammalian cellular toxicity; actives 4% (n = 1,500); Potency, µM (doses to about 57.5 µM), usual class: inhibitors; AID 2786, 2010; mammalian cell viability counter-screen, qHTS; shares compounds with Giardia FBPA inh-1;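 further: Chinese hamster ovary cells used as mammalian cytotoxicity surrogate; viability measured as cellular ATP by luminescence; compound exposure lasted 48 h before reading; nearly all actives have a fitted effect of over 60% in size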
Giardia FBPA inh-2 – qHTS Assay for Inhibitors of Fructose-1,6-bisphosphate Aldolase from Giardia Lamblia: Primary screen confirmation; shares compounds with Giardia FBPA inh-1; purified Giardia aldolase enzyme activity, qHTS; Potency, µM (titrated, usually from 57.5 µM), hits mostly inhibitors; actives 5% (n = 1,500); AID 2787, 2010; further: nearly all actives have a fitted effect of over 45% in size
Rabbit aldolase – qHTS Assay for Inhibitors of Fructose-1,6-bisphosphate Aldolase from Giardia Lamblia: Rabbit FBPA Selectivity | shares compounds with Giardia FBPA inh-1 | Rabbit muscle FBPA enzyme inhibition, selectivity counter-screen | Potency, µM (series often up to 57.5 µM), usual class: inhibitors | actives 4% (n = 1,500); further: nearly all actives have a fitted effect of over 60% in size
Target sequence (P00883 whole entry, looked up): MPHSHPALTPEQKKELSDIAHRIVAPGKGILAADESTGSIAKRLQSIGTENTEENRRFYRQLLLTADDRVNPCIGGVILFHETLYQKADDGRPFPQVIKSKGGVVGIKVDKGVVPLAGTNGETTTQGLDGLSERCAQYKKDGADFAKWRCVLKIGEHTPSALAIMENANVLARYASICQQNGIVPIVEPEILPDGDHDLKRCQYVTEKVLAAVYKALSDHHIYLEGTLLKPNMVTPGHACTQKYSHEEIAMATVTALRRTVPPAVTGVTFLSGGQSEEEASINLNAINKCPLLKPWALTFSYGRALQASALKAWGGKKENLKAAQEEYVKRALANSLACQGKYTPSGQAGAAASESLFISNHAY
GAPDH counter – qHTS Assay for Inhibitors of Fructose-1,6-bisphosphate Aldolase from Giardia Lamblia: Coupling assay counterscreen confirmation; shares compounds with Giardia FBPA inh-1; GAPDH coupling enzyme counterscreen, biochemical, qHTS; Potency, µM (doses to about 57.5 µM), most hits filed as inhibitors; actives 6% (n = 1,500); further: nearly all actives have a fitted effect of over 55% in size
CLK4 cf ADPGlo – Confirmaiton Assay for Inhibitors of CDC-like Kinase 4 (ADP-Glo Assay); shares compounds with Pf growth 48h; recombinant Clk4, RS peptide, ADP-Glo luminescence; Potency, µM (doses to about 80 µM), hits mostly inhibitors; actives 80% (n = 65); AID 1969, 2009
CLK4 cf ADP-FP – Confirmation Assay for Inhibitors of CDC-like Kinase 4 (ADP-FP Assay); shares compounds with Pf growth 48h; recombinant Clk4, ADP Transcreener FP, RS peptide; Potency, µM (top dose mostly 80 µM), hits mostly inhibitors; actives 70% (n = 65)
Numbers stand for hits; n = inactive; u = inconclusive; x = not tested or not shown; [ ] = remark or other dose. Unless noted, the call rests on the fitted dose curve; in most records, active means well fitted curve in the direction sought with a large enough effect; inconclusive means small, poorly fitted or top-dose-only effect, or another doubt; inactive means no such curve, though single readings can be large; an effect the other way counts as inactive or inconclusive.

SMILES	NS1 inh	Shiga inhibitor	Cycloheximide cs	Pf growth 48h	Giardia FBPA inh-1	Pf growth 96h	Giardia growth	Mammal cell tox	Giardia FBPA inh-2	Rabbit aldolase	GAPDH counter	others
CCN(CC(=O)NCc1ccc(F)cc1)C(=O)CN1CCN(c2ccc(OC)cc2)CC1	n	n	n	n	7.94µM	n	n	n	n	n	n
CC(=O)Nc1ccc2sc(NC(=O)CN3CCOCC3)nc2c1	n	n	n	n	4.5µM	u	u	n	n	n	n
COc1cccc(N=Nc2c(C)[nH]n(-c3ccccc3)c2=O)c1	n	x	n	n	3.55µM	n	n	n	n	n	n
CN(Cc1ccco1)c1ncnc2ccc(-c3ccoc3)cc12	x	x	x	u	n	u	x	x	x	x	x	CLK4 cf ADPGlo=0.25µM;CLK4 cf ADP-FP=0.32µM
Nc1ccccc1C#CC(=O)c1ccccc1	n	n	n	u	n	n	x	x	x	x	x
COc1ccc(CNc2ncnc3ccc(-c4ccccc4OC)cc23)c(OC)c1	x	x	x	x	n	x	x	x	x	x	x
CCOc1ccc(N=Nc2c(C)[nH]n(-c3ccccc3)c2=O)cc1	n	x	n	n	7.94µM	n	n	n	n	n	n
COc1ccc(C2/C=C\CN(C(=O)c3ccccc3)C(Cc3ccccc3)C(=O)N2Cc2ccc(F)cc2)cc1 (stereo unspecified)	x	n	n	x	n	x	x	x	x	x	x
Cc1cc(SCC(=O)c2ccccc2)nc2ccccc12	n	x	x	x	x	x	x	x	x	x	x
O=c1cnc2cnc(OCc3ccccc3)nc2n1Cc1ccc(F)cc1	x	x	x	x	n	x	x	x	x	x	x
CCN1CCN(S(=O)(=O)c2c[nH]c(C(=O)OC)c2)CC1	n	n	n	n	n	n	x	x	x	x	x
O=c1ccc2c(-c3ccccc3)c3ccc(O)cc3oc-2c1	n	n	n	x	14µM	n	u	n	n	n	n
CCOC(=O)c1ccc(N=Nc2c(C)[nH]n(-c3ccccc3)c2=O)cc1	n	n	n	n	10µM	n	u	n	n	n	n
CN(C)S(=O)(=O)c1ccc(C(=O)Nc2nnc(-c3cccs3)o2)cc1	x	n	19	13µM	18µM	u	14µM	n	n	n	n
CCc1nnc(NC(=O)CN2CCN(C3CCCCC3)CC2)s1	n	n	n	x	u	x	x	x	x	x	x
CCN(C(=O)COC(=O)Cc1c[nH]c2ccccc12)c1c(N)n(Cc2ccccc2)c(=O)[nH]c1=O	x	x	x	n	x	n	x	x	x	x	x
COc1cccc(-c2nc(CS(=O)(=O)CC(=O)Nc3ccc(C(C)=O)cc3)c(C)o2)c1	n	n	n	n	x	n	x	x	x	x	x
Cc1cc(C(=O)Nc2ccc(S(=O)(=O)N3CCCC3)cc2)no1	x	n	n	u	n	u	x	x	x	x	x
CN(Cc1ccco1)c1ncnc2ccc(-c3ccccc3Cl)cc12	x	x	x	9.3µM	n	u	x	x	x	x	x	CLK4 cf ADPGlo=10µM;CLK4 cf ADP-FP=16µM
Cc1cnc(NC(=O)CN2CCCCC2)s1	n	n	n	n	4.5µM	n	u	n	n	n	n
COc1cccc(-c2ccc3ncnc(NCc4cccs4)c3c2)c1	x	x	x	9.3µM	n	4.1µM	x	x	x	x	x	CLK4 cf ADPGlo=1µM;CLK4 cf ADP-FP=1.1µM
COc1ccccc1N1CCN(C(=O)c2cc(-c3ccccc3)on2)CC1	n	n	n	n	n	n	x	x	x	x	x
c1cncc(-c2ccc3ncnc(NCc4cccs4)c3c2)c1	x	x	x	u	x	9.3µM	x	x	x	x	x	CLK4 cf ADPGlo=3.2µM;CLK4 cf ADP-FP=7.1µM
COC(=O)c1ccc(OC(=O)c2ccccc2F)cc1	n	n	n	n	n	u	x	x	x	x	x
Cc1ccc(N(CC(=O)NCc2ccc3c(c2)OCO3)C(=O)c2csnn2)cc1	n	n	n	u	n	n	x	x	x	x	x
CCOC(=O)N1CCN(C(=S)NC(=O)c2ccc(F)c(F)c2)CC1	n	n	n	n	15.8µM	n	n	n	n	n	n
O=C(O)c1ccccc1-c1ccccc1C(=O)Nc1ccc2c(c1)Cc1cc(F)ccc1-2	n	x	x	x	x	x	x	x	x	x	x
CC1CCN(S(=O)(=O)c2ccc(C(=O)N3CCCC(C(F)(F)F)C3)cc2)CC1 (stereo unspecified)	x	x	x	n	x	u	x	x	x	x	x
CCOc1ccc(-n2c(O)c(N=Nc3c(C)n(C)n(-c4ccccc4)c3=O)c(=O)[nH]c2=O)cc1	n	n	n	n	15.8µM	n	u	n	n	n	n
